Data on nine compounds can be found in PubChem BioAssay (Tox21).

Values joined by “and” are separate entries in the source; they are usually repeats but may differ in a detail not shown here. Equal entries are not always repeated. Results filed as inconclusive are left out. Active and inactive are the calls of the source. Unless noted, calls follow the shape of the dose curve; as a rule, active = well fitted curve in the direction sought with a large enough effect in the repeat runs; inconclusive = weak or mixed curves; inactive = no such curve, though single readings can be large; an effect the other way counts as inactive or inconclusive.

Assay [1] in a line: qHTS assay to identify aromatase inhibitors - cell viability counter screen (AID 743084).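 Also: cells stimulated with testosterone during compound exposure; nearly all actives have a fitted effect of over 55% in size.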 Also: potency is read from the fitted curve at half-maximal effect. In general terms: In qHTS, concentration-response curves come from the screen itself.
In assay [2] the target is Aryl hydrocarbon receptor (Homo sapiens) (UniProt P35869). Kind of assay: qHTS assay to identify small molecule that activate the aryl hydrocarbon receptor (AhR) signaling pathway (AID 743085). Also: nearly all actives have a fitted effect of over 15% in size. Also: potency is read from the fitted curve at half-maximal effect.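 As to activation: HG2L7.5c1 human HepG2 liver cells with stably integrated DRE-driven firefly reporter; series mostly up to about 70 µM.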 Put shortly: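 24 h compound exposure, 37C, HepG2-derived HG2L7.5c1 cells with DRE-responsive luciferase. Readouts: fluorescence viability, then luminescence at room temperature after 30 min.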

Assay [3] can be described thus: qHTS assay to identify small molecule that activate the aryl hydrocarbon receptor (AhR) signaling pathway - cell viability counter screen (AID 743086). Also: nearly all actives have a fitted effect of over 45% in size. Also: potency is read from the fitted curve at half-maximal effect. Put shortly: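 HepG2-AhR-luc (HG2L7.5c1) cells, 4000/well, treated 24 h at 37 C with compound; viability measured as CellTiter-Fluor fluorescence after 30 min in the same wells as the luciferase read.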
The nature of assay [4]: qHTS assay for small molecule agonists of the antioxidant response element (ARE) signaling pathway (AID 743202; active = well fitted activation curve with a large enough effect in the signal ratio in the repeat runs, not every such curve was filed as active; the % refers to the signal ratio). Put shortly:
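HepG2 ARE-bla cells; 16 h treatment at 37 C; FRET-based beta-lactamase fluorescence read after 2 h substrate incubation at room temperature.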

Assay [5] can be described thus: qHTS assay for small molecule agonists of the antioxidant response element (ARE) signaling pathway - cell viability counter screen (AID 743203; calls by dose curve; also: nearly all actives have a fitted effect of over 55% in size; also: potency is read from the fitted curve at half-maximal effect). The gist of the method: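 Viability counter screen: CellTiter-Glo luminescence, read after 30 min at room temperature, in ARE-bla HepG2 wells. Compound exposure lasted 16 h at 37C/5% CO2, following a 5 h pre-incubation of the cells after plating.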

Assay [6] is described as follows: qHTS assay for small molecule activators of the heat shock response signaling pathway - cell viability counter screen (AID 743209). Also: nearly all actives have a fitted effect of over 50% in size. The gist of the method: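 Cytotoxicity counter screen run in the same wells as the heat-shock bla reporter assay: HeLa HSE-bla cells, 5 h compound exposure at 37 C, viability read by CellTiter-Glo luminescence.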
The nature of assay [7]: qHTS assay to identify small molecule agonists of the peroxisome proliferator-activated receptor delta (PPARd) signaling pathway - cell viability counter screen (AID 743211). Also: nearly all actives have a fitted effect of over 55% in size. Also: potency is read from the fitted curve at half-maximal effect. Put shortly:
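Luminescent ATP viability assay (CellTiter-Glo, 30 min RT) in UAS-bla HEK293H cells carrying the PPAR delta reporter construct, 3000 cells/well, after a 17 h compound treatment at 37 C.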

Assay [8] is described as follows: qHTS assay to identify small molecule antagonists of the peroxisome proliferator-activated receptor delta (PPARd) signaling pathway - cell viability counter screen (AID 743213). Also: nearly all actives have a fitted effect of over 50% in size. Also: potency is read from the fitted curve at half-maximal effect. The gist of the method: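 In this counter screen, HEK293H cells carrying a UAS-beta-lactamase reporter are co-treated with test compounds and 300 nM L165041 (final) for 17 h at 37 C; cell viability is quantified by CellTiter-Glo luminescence.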

The nature of assay [9]: qHTS assay to identify small molecule agonists of the farnesoid-X-receptor (FXR) signaling pathway - cell viability counter screen (AID 743218). Also: nearly all actives have a fitted effect of over 45% in size. Also: potency is read from the fitted curve at half-maximal effect. The gist of the method: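 Viability counter screen in the same wells: CellTiter-Glo luminescence, 30 min room-temperature incubation, measured after the beta-lactamase read. Cells were GeneBLAzer FXR-UAS-bla HEK 293T, compound-treated 16 h at 37C.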

Assay [10] in a line: qHTS assay to identify small molecule antagonists of the farnesoid-X-receptor (FXR) signaling pathway - cell viability counter screen (AID 743221; active = well fitted cell-killing curve with a large enough effect in the repeat runs, not every such curve was filed as active; also: nearly all actives have a fitted effect of over 50% in size; also: potency is read from the fitted curve at half-maximal effect). Put shortly:
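In GeneBLAzer FXR-UAS-bla HEK 293T cells stimulated with 50 uM chenodeoxycholic acid (final), compounds acted for 16 h at 37 C. Viability was assessed afterwards by CellTiter-Glo luminescence.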

Assay [11] has as its target Vitamin D3 receptor (Homo sapiens) (UniProt P11473). Kind of assay: qHTS assay to identify small molecule agonists of the vitamin D receptor (VDR) signaling pathway (AID 743222; calls by dose curve). The gist of the method: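 Agonist mode, beta-lactamase reporter: fluorescence from LiveBLAzer B/G FRET substrate (2 h, room temperature) read after 16 h compound treatment at 37 C of VDR-bla cells, which were pre-incubated 4 h after seeding.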

Assay [12] addresses Peroxisome proliferator-activated receptor gamma (Homo sapiens) (UniProt P37231). Kind of assay: qHTS assay to identify small molecule agonists of the peroxisome proliferator-activated receptor gamma (PPARg) signaling pathway (AID 743094; active = well fitted activation curve with a large enough effect in the signal ratio in the repeat runs, not every such curve was filed as active; the % refers to the signal ratio). The gist of the method:
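Agonist activity was taken from a beta-lactamase reporter (FRET substrate, 1 h at room temperature) in HEK293H cells carrying a PPARg UAS-bla construct. Compounds in DMSO were incubated 17 h at 37C after a 5 h cell pre-incubation.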

Assay [13] has the same target. The experiment in a line: qHTS assay to identify small molecule antagonists of the peroxisome proliferator-activated receptor gamma (PPARg) signaling pathway (AID 743191; calls by dose curve; also: series mostly up to about 63 µM; nearly all actives have a fitted effect of over 30% in size). The gist of the method:
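GeneBLAzer PPARg UAS-bla HEK293H cells, 5 h post-plating, exposed to compounds 17 h at 37C. LiveBLAzer B/G FRET substrate added for 1 h at room temperature; beta-lactamase reporter read by fluorescence intensity.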

Assay [14] can be described thus: qHTS assay to identify small molecule antagonists of the peroxisome proliferator-activated receptor gamma (PPARg) signaling pathway - cell viability counter screen (AID 743194). Also: nearly all actives have a fitted effect of over 55% in size. The gist of the method: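 Cytotoxicity counter screen in PPARg-bla HEK293H cells, same wells as reporter assay. Compounds plus 50 nM rosiglitazone (final) for 17 h at 37 C, then viability read by CellTiter-Glo luminescence.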

A short description of assay [15]: qHTS assay for small molecule activators of the heat shock response signaling pathway (AID 743210; active = well fitted activation curve with a large enough effect in the signal ratio in the repeat runs, with a control signal flat, not every such curve was filed as active; the % refers to the signal ratio;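 also: HeLa cells with beta-lactamase reporter driven by heat shock elements; series mostly up to about 63 µM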). Put shortly: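 Following overnight attachment, HSE-bla HeLa cells received test compounds for 5 h at 37 C; beta-lactamase activity was then detected via FRET substrate fluorescence.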
Assay [16] addresses Peroxisome proliferator-activated receptor delta (Homo sapiens) (UniProt Q03181). Kind of assay: qHTS assay to identify small molecule agonists of the peroxisome proliferator-activated receptor delta (PPARd) signaling pathway (AID 743212; calls by dose curve). Put shortly:
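Tox21 library screened in GeneBLAzer PPARd UAS-bla HEK293H cells. After compound treatment at 37 C, a FRET-based beta-lactamase substrate was applied for 2 h and fluorescence recorded.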

Assay [17] has the same target. The experiment in a line: qHTS assay to identify small molecule antagonists of the peroxisome proliferator-activated receptor delta (PPARd) signaling pathway (AID 743215; active = well fitted inhibition curve with a large enough effect in the signal ratio in the repeat runs, not every such curve was filed as active; the % refers to the signal ratio;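 also: cells stimulated with agonist L165041 at 300 nM final during compound exposure; series mostly up to about 62 µM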). Put shortly:
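Agonist L165041 (300 nM final) added with compound to PPARd-bla HEK293H UAS-bla reporter cells; 17 h incubation at 37 C. Read-out: LiveBLAzer FRET substrate, 2 h at room temperature, fluorescence intensity.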

The target of assay [18] is Vitamin D3 receptor (Homo sapiens) (UniProt P11473). Kind of assay: qHTS assay to identify small molecule antagonists of the vitamin D receptor (VDR) signaling pathway (AID 743223; active = well fitted inhibition curve with a large enough effect in the signal ratio in the repeat runs, not every such curve was filed as active; the % refers to the signal ratio). The gist of the method:
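Agonist 1alpha,25-dihydroxyvitamin D3 (3 nM in well) was added with each compound to VDR-bla cells preincubated 4 h. Cells stood 16 h at 37C, then FRET substrate 2 h at room temperature; fluorescence intensity recorded.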

For assay [19], the target named is Bile acid receptor (Homo sapiens) (UniProt Q96RI1). The experiment in a line: qHTS assay to identify small molecule antagonists of the farnesoid-X-receptor (FXR) signaling pathway (AID 743217; active = well fitted inhibition curve with a large enough effect in the signal ratio in the repeat runs, not every such curve was filed as active; the % refers to the signal ratio). Put shortly:
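Antagonist mode: chenodeoxycholic acid at 50 uM final stimulates a UAS-driven beta-lactamase reporter in HEK 293T FXR-bla cells during 16 h, 37C compound exposure. Read-out is FRET substrate fluorescence after 2 h at room temperature.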

Assay [20] has the same target. Kind of assay: qHTS assay to identify small molecule agonists of the farnesoid-X-receptor (FXR) signaling pathway (AID 743220; active = well fitted activation curve with a large enough effect in the signal ratio in the repeat runs, not every such curve was filed as active; the % refers to the signal ratio). The gist of the method: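 FXR-UAS-bla HEK 293T cells carrying a UAS-driven beta-lactamase reporter were plated for 5 h at 37C/5% CO2, then exposed to DMSO-dissolved Tox21 10K compounds for 16 h at 37C. A LiveBLAzer B/G FRET substrate was loaded for 2 h at room temperature before fluorescence reading.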

Sequence of Bile acid receptor (Homo sapiens) (Q96RI1 whole entry, looked up): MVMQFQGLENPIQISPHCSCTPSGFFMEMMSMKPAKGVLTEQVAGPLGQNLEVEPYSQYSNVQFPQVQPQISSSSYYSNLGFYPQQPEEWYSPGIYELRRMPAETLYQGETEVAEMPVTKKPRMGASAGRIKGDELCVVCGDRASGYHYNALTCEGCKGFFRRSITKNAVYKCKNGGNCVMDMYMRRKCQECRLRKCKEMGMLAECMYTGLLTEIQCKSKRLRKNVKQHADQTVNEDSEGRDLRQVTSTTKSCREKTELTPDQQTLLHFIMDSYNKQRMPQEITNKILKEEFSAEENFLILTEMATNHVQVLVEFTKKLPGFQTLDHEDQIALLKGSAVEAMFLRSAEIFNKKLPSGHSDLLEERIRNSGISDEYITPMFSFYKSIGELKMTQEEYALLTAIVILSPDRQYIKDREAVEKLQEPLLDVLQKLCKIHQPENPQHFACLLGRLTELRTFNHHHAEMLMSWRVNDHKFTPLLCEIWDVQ
Sequence of Peroxisome proliferator-activated receptor delta (Homo sapiens) (Q03181 whole entry, looked up): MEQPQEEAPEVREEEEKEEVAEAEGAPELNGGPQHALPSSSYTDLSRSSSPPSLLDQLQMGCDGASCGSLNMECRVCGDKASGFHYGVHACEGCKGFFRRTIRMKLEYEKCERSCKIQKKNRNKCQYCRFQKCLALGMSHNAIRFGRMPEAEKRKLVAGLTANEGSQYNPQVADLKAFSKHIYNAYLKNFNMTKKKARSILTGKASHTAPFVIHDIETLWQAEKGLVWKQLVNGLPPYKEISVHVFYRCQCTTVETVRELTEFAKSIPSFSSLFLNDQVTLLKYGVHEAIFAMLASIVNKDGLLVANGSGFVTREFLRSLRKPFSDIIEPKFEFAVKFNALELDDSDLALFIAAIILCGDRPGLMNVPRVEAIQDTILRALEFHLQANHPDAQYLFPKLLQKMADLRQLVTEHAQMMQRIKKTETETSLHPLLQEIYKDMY
Sequence of Peroxisome proliferator-activated receptor gamma (Homo sapiens) (P37231 whole entry, looked up): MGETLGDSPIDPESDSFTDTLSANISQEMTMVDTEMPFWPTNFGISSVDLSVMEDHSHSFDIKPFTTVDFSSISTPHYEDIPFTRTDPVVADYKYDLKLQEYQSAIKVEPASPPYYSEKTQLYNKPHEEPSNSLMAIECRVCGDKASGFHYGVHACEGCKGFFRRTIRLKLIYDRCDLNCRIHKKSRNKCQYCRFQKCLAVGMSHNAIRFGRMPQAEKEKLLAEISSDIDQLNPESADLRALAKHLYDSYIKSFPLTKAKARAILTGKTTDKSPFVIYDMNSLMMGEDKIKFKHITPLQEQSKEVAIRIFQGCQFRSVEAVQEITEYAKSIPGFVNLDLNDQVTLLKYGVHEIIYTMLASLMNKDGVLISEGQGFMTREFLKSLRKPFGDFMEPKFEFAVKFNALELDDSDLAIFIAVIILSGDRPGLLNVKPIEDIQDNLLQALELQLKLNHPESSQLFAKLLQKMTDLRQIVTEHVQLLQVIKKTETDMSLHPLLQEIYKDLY
Sequence of Vitamin D3 receptor (Homo sapiens) (P11473 whole entry, looked up): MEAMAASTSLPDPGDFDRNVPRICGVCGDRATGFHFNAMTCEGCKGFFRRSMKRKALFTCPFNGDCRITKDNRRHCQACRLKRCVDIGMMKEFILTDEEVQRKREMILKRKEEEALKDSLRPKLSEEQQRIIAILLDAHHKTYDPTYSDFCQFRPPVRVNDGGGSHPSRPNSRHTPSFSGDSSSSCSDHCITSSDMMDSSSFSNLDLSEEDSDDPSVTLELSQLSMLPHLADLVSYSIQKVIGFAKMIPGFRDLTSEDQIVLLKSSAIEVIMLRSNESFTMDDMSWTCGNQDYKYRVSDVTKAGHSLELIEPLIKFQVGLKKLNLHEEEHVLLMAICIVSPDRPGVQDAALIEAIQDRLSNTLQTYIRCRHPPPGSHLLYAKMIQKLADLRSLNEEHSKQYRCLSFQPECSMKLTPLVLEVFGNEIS
Sequence of Aryl hydrocarbon receptor (Homo sapiens) (P35869 whole entry, looked up): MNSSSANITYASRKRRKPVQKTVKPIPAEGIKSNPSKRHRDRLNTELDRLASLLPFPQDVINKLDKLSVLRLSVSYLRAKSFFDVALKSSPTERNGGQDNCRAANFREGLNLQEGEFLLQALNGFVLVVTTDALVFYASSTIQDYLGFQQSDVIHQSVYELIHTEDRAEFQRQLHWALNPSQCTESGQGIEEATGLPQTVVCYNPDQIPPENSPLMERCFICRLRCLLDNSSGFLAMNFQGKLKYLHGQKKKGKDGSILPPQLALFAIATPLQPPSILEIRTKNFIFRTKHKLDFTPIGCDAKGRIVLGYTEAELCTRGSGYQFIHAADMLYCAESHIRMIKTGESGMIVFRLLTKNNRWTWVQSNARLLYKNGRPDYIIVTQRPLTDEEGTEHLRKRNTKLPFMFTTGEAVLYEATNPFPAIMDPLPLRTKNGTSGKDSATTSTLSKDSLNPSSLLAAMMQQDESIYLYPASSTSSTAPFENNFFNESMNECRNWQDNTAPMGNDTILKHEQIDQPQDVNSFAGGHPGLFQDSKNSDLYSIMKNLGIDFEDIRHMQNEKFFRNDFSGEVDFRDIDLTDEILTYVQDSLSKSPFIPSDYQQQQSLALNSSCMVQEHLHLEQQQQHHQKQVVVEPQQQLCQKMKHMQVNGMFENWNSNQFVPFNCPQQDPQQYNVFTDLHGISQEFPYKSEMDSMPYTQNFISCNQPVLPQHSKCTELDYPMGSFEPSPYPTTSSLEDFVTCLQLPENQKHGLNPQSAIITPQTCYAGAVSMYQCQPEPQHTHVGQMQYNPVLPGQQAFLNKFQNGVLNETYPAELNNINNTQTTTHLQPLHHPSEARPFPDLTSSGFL

On to `CN(C)CCCN1c2ccccc2CCc2ccc(Cl)cc21`, for which the Potency in assay [1] is 48.6 µM (active); in assay [3], 27.3 µM (active); in assay [5], 43.3 µM (active); in assay [7], 38.9 µM (active) and 29.8 µM (active); in [8], 21.9 µM (active) and 13.3 µM (active); in assay [9], 24.5 µM (active). Further, the Potency in assay [10] was 49 µM (active). For the same compound, the Potency entry in assay [2] and in assay [4] was “inactive” in each case. Besides, the outcome in assay [6] and in assay [11] was inactive.
Turning to `NC(=O)COCCN1CCN(C(c2ccccc2)c2ccc(Cl)cc2)CC1` (centres undefined), the Potency result in assay [1], in [2], in assay [13], in assay [4], in assay [5] and in assay [7] was “inactive” in each case. Further, the Potency result in [17], in assay [9] and in assay [10] was “inactive” each time. Moreover, the compound was classed as inactive in assay [12], in assay [14], in assay [6], in [15], in assay [16] and in assay [18].
Turning to `CCOC(=O)c1c(C)n(C)c2ccc(O)cc12`, the Potency result in assay [1], in assay [3], in assay [5], in assay [7], in assay [8] and in assay [9] was “inactive” throughout. Further, in assay [10], the Potency entry is “inactive”. Moreover, the Potency in assay [2] is 1.68 µM (active). Besides, the call in [14], in assay [6], in assay [15], in [19], in [20] and in assay [11] was inactive. Moreover, in assay [18], the call was inactive.
On to `CCN(Cc1ccncc1)C(=O)C(CO)c1ccccc1` (centres undefined), for which the Potency result in assay [1], in assay [2], in assay [3], in [5], in [7] and in [8] was “inactive” throughout. Besides, the Potency entry in assay [9] and in assay [10] was “inactive” in each case. The result in assay [14], in assay [6], in assay [11] and in [18] was inactive.
Take `CC(=O)CC(C)C`: the Potency entry in assay [1], in assay [3], in [13], in assay [4], in assay [5] and in assay [7] was “inactive” throughout. Further, the Potency entry in assay [8], in assay [17], in assay [9] and in [10] was “inactive” each time. Also, the result in assay [12], in [14], in assay [6], in assay [16], in [19] and in [20] was inactive. Moreover, the call in [11] and in assay [18] was inactive.
Turning to `C[N+](C)(C)CC(O)CC(=O)[O-]` (centres undefined), the Potency result in assay [1], in assay [2], in assay [3], in [4], in assay [5] and in assay [7] was “inactive” in each case. In addition, the Potency result in [8], in assay [17], in [9] and in [10] was “inactive” throughout. Also, the call in [14], in assay [6], in assay [11] and in assay [18] was inactive.
Take `CN(C)CCCSc1ccccc1NC(=O)/C=C/c1ccccc1`: the Potency result in [1], in assay [3], in [4], in assay [5], in [7] and in assay [8] was “inactive” throughout. The Potency result in assay [17] and in assay [10] was “inactive” throughout. Also, the compound was classed as inactive in assay [12], in assay [14], in assay [6], in assay [15], in assay [16] and in assay [20]. Besides, the result in assay [11] and in assay [18] was inactive.
On to `CCN(CC)CCOCCOC(=O)C1(c2ccccc2)CCCC1`, for which the Potency entry in assay [2], in assay [4], in [5], in [7], in [8] and in assay [9] was “inactive” throughout. For the same compound, the Potency result in assay [10] is “inactive”. For the same compound, the compound was classed as inactive in [14], in assay [6], in [19] and in assay [20].
On to `CCS(=O)(=O)c1ccc(OC)c(C(=O)OC)c1`, for which the compound was called inactive in [14], in assay [6], in [15], in assay [19] and in [20]. In addition, the Potency entry in assay [4], in assay [5], in assay [7], in [8], in assay [17] and in [9] was “inactive” each time. The Potency entry in assay [10] is “inactive”.
